Assay results: PubChem BioAssay (NCI)
This is part of a sample that, as a whole, favours compounds with a hit. Of some 83,000 tested, about 20% had one in any assay.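 Cells were grown in 96-well plates and exposed to the test compound at a single concentration for 48 hours; results are reported as percent growth, with values below 10 considered active.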 Values without a mark were called inactive. Active and inactive are the calls of the source.

The molecules below were run on HL-60(TB) leukemia (assay: NCI-60 one-dose screen, 48 h (100 = growth as untreated, 0 = no growth, -100 = all killed)). Settings: 10 µM unless noted.

| Structure (SMILES) | growth |
| --- | --- |
| Cn1cc(-c2nonc2-c2c[nH]c3ccccc23)c2cc(Br)ccc21 | 38.2% |
| COc1ccc(/C=N\NC(=O)c2ccc3nc(-c4ccc(Cl)cc4)[nH]c3c2)cc1 | 96.3% |
| COc1ccn2c(C(C)=O)cc(C(=O)c3ccc4c(c3)Sc3ccccc3N4)c2c1 | -9.97% (active) |
| COc1cc2cc(Oc3ccc(NC(=O)Nc4ccc(Cl)c(Cl)c4)cc3)c(C)nc2cc1OCCN1CCCCC1 | 44.1% |
| O=C1CC(SC(=S)C2CCCC2=O)C(=O)N1 (centres undefined) | 97% |
| NC(=N\N=C/Cc1ccccc1)/C(N)=N\N=C\Cc1ccccc1 | 70.8% |
| Cc1cc(Cl)ccc1NC(=O)/C(Cl)=C1/Sc2ccccc2NC1=O | 93.1% |
| CC(=O)Nc1sc2c(c1-c1nc3ccccc3s1)CNC2 | 28.4% |
| O=C1C=CC2(O)OC(c3ccccc3)CC(=O)C2=C1O (centres undefined) | 50.5% |
| CCOc1c(C#N)nnc2c(C#N)c(NC(=O)c3ccccc3)nn12 | 104% |
| N#Cc1c(N)n(C2OC(CO)C(O)C2O)c2ncnc(N)c12 (centres undefined) | -67.1% (active) |
| CCCn1c2cc(OCc3cn(-c4ccc(Br)cc4)nn3)ccc2c2ccnc(C)c21 | -61.3% (active) |
| COc1ccc(-c2nn(-c3cccc(Cl)c3)cc2-c2nc(N)[nH]c(=O)c2C#N)cc1 | 78.7% |
| COc1ccc(-c2c[nH]c(C(=O)O)c2-c2cc(OC)c(OC)c(OC)c2)cc1 | -13.8% (active) |
| CC(C)C[C@@H](C(=O)N[C@H](C(=O)OC1CCCC1)c1ccccc1)[C@H](O)C(=O)NO | 35.9% |
| CCOC(=O)c1ccc(NC(=O)NC2=NCCS2)cc1 | 13.5% |
| O=C(Nc1cccc(C(F)(F)F)c1)Nc1ccc(OCc2nnc(-c3ccccc3)o2)c(F)c1 | -4.69% (active) |
| COc1cccc2c1C(=O)c1c(O)c3c(c(O)c1C2=O)C[C@](O)(C(=O)CO)C[C@H]3O[C@@H]1C[C@@H](NC(=O)CCCCCN(C)C2(c3ccc(F)cc3)CC3CCC2C3)[C@H](O)[C@@H](C)O1 (some centres undefined) | 84.9% |
| COC(=O)C1=C(C)NC(C)=C(C(=O)OC)C(N2C(=O)CCC2=O)C1 (centres undefined) | 90.8% |
| Cc1nc2c(c(-c3ccccc3)n1)Cc1c(ccc3ccccc13)O2 | 103% |

| Structure (SMILES) | growth |
| --- | --- |
| Nc1ccccc1SC1CC(=O)N(c2ccc(I)cc2)C1=O (centres undefined) | 65.6% |
| COc1cc(/C=N\NC(=O)CN2CCN(c3cc4c(cc3F)c(=O)c(C(=O)N/N=C/c3cc(OC)c(OC)c(OC)c3)cn4C3CC3)CC2)cc(OC)c1OC | -10.2% (active) |
| Nc1ccn(C2CC(O)C(CO)O2)c(=O)n1 (centres undefined) | 86.1% |
| CCCN1CCN(c2ccc3nc(-c4ccc5nc(-c6ccc(OCC)cc6)[nH]c5c4)[nH]c3c2)CC1 | 16.9% |
| CCN1C(=O)N(CC)C2C1NC(=S)N2/N=C/C=C/c1cccs1 (centres undefined) | -41.3% (active) |
| Cc1ccc(NC(=O)c2sc3nc4c(cc3c2N)C(=O)CCC4)cc1Cl | 106% |
| CCCCCCCCCCCCCCCCCCOc1ccccc1CC(=O)NCC[N+]1(C)CCCCC1 | 41.8% |
| Clc1ncccc1Nc1ccc2nnc(-c3ccncc3)n2n1 | 89.5% |
| COc1cc(C2=NN(C(C)=O)C(c3cccc(Nc4ccnc5cc(C(F)(F)F)ccc45)c3)C2)cc(OC)c1OC (centres undefined) | 10.6% |
| CNCc1cccc2c1OCCOCCN(C)C(=O)CN(C)S(=O)(=O)c1ccc(cc1)-c1cnc(N)c(n1)C(=O)N2 | -32.9% (active) |
| COc1ccc(Cn2c(C(N)=O)cc3c2-c2nc(N)ncc2CCC3)cc1 | 121% |
| COc1ccc2c(c1)N(CCO)C1=C(C(=O)OC1)C2c1ccc(OC)c(OC)c1 (centres undefined) | -2.68% (active) |
| O=C(N/N=C\c1cc(Br)ccc1O)c1ccncc1 | -27.5% (active) |
| CCOC(=O)/C(=C/c1c(-c2ccccc2)[nH]c2ccccc12)C(=O)c1ccc(Cl)cc1 | -10.6% (active) |
| CN(C)CCCNC1=C(Cl)C(=O)c2ccccc2C1=O | 45.3% |
| O=P(O)(c1ccccc1)c1ccccc1I | 117% |
| O=[N+]([O-])c1cccc(/C=N\Nc2ccccc2)c1 | 20.1% |
| NC1=NN(O)C2=CC([N+](=O)[O-])C=CC2=N1 (centres undefined) | 103% |
| Nc1ncn([C@@H]2O[C@H](CO)[C@@H](O)C2(F)F)c(=O)n1 | 25.2% |
